Source: PubChem
Rows were chosen to be rich in hits. Some 2.8% of all compounds tested hit in one or more screens of this group.
WRN helicase inh = qHTS for Inhibitors of WRN Helicase; Bifunctional 3'-5' exonuclease/ATP-dependent helicase WRN (Homo sapiens), Q14191; WRN helicase unwinding, fluorescent forked duplex, kinetic; Potency, µM (titrated, usually from 114 µM), actives largely listed as inhibitors; 360,000 tested, 0.46% active; AID 651768, 2012; further: nearly all actives have a fitted effect of over 55% in size
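Screening of the MLSMR collection measured strand separation of a quenched forked DNA duplex (100 nM) by 20 nM WRN with 2 mM ATP, all final. Compounds were preincubated with enzyme 15 min at room temperature.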
POLH inh = qHTS for Inhibitors of Polymerase Eta; DNA polymerase eta (Homo sapiens), Q9Y253; recombinant Pol eta, fluorescent DNA replication assay; Potency, µM (top dose mostly 114 µM), hits mostly inhibitors; 390,000 tested, 1.2% active
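Pol eta (10 nM) was preincubated with compounds for 15 min at room temperature, after which fluorescent replication substrate (50 nM final) was added to start the reaction. Fluorescence was read kinetically at 0 and 10 min.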
POLK inh = qHTS for Inhibitors of Polymerase Kappa. purified Pol kappa, fluorescent DNA synthesis assay, 10 min. 400,000 tested, 0.53% active. AID 588579, 2011. Potency, µM (top dose mostly 107 µM), usual class: inhibitors. DNA polymerase kappa (Homo sapiens), Q9UBT6
Target sequence (Q9UBT6 whole entry, looked up): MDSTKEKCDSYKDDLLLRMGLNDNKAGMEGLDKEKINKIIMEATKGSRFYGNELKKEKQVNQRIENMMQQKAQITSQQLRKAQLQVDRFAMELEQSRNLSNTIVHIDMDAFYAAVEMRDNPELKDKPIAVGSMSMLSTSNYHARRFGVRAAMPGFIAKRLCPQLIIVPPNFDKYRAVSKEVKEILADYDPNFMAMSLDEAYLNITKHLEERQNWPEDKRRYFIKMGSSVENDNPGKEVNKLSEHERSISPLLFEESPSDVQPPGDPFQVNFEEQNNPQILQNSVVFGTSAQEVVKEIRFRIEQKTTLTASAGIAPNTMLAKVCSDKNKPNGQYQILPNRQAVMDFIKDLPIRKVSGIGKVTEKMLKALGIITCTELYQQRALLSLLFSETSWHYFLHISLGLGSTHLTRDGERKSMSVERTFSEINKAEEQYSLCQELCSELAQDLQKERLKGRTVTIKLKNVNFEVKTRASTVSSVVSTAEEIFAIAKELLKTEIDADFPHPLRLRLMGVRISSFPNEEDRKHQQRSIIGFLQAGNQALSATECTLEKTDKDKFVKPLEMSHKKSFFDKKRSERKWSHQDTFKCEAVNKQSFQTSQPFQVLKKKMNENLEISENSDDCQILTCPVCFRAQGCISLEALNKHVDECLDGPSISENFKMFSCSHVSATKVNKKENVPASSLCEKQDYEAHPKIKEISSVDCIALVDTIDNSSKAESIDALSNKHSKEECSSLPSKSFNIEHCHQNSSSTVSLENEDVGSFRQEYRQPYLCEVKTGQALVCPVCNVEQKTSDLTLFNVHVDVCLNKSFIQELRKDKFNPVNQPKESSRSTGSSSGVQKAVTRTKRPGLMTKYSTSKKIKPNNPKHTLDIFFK
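Pol kappa 10 nM + cpd, 15 min RT; start w/ substrate 50 nM final; fluorescence kinetic read, 0 and 10 min. Neg ctrl: buffer, no enzyme.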
PI5P4K alpha inh = qHTS for Inhibitors of phosphatidylinositol 5-phosphate 4-kinase (PI5P4K); Phosphatidylinositol 5-phosphate 4-kinase type-2 alpha (Homo sapiens), P48426; PI5P4Kalpha enzyme, ADP-Glo luminescence, 60 min; hits give low values; max response, %; 330,000 tested, 1.2% active; AID 652105, 2013; active means max response of -50% or lower; inconclusive means between -30% and -50%; inactive means -30% or higher; further: value at the top dose of about 77 µM
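Enzyme plus substrate dispensed, test compounds pinned in, then ATP (5 microM final) added. After 60 min at RT, ADP-Glo reagent 1 for 45 min and reagent 2 for 30 min preceded luminescence imaging.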
POLB inh = qHTS Assay for Inhibitors of DNA Polymerase Beta; P06746; 340,000 tested, 1.3% active; Potency, µM (highest dose often 114 µM), hits mostly inhibitors; Pol beta primer extension/strand displacement, fluorescence kinetic; AID 485314, 2010
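Human Pol beta at 10 nM; strand-displacement substrate 50 nM final. Compound exposure 15 min at room temperature before start, reaction 10 min at room temperature.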
POLI inh = qHTS for Inhibitors of Polymerase Iota; Potency, µM (highest dose often 115 µM), usual class: inhibitors; DNA polymerase iota (Homo sapiens), Q9UNA4; 390,000 tested, 1% active; Pol iota fluorescent replication assay, 10 min
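Fluorescent replication assay read twice, at 0 min and 10 min after adding 50 nM (final) substrate. Enzyme (10 nM) and compounds were first incubated 15 min at room temperature; enzyme-free buffer wells were negative controls.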
Each line names hits and unclear results; the compound was inactive in the other large screens. Unless noted, the call rests on the fitted dose curve; in most records, active means well fitted curve in the direction sought with a large enough effect; inconclusive means small, poorly fitted or top-dose-only effect, or another doubt; inactive means no such curve, though single readings can be large; an effect the other way counts as inactive or inconclusive.

CC(C)(C)NC(=O)C(c1ccc(C#N)cc1)n1c(=O)c(-c2ccccc2)nc2ccccc21 (stereo unspecified)	none (no result: POLH inh, POLK inh, POLB inh, POLI inh)
O=C(NC1=C(NC2CCS(=O)(=O)C2)C(=O)c2ccccc2C1=O)c1ccccc1 (stereo unspecified)	POLH inh 79.4µM, PI5P4K alpha inh inconclusive, POLB inh inconclusive, POLI inh 35.5µM
Cc1ccc(OCCCCn2nnc3sc4c(c3c2=O)CCCC4)cc1	none (no result: WRN helicase inh, POLH inh, PI5P4K alpha inh)
CN(C)[C@H]1C(=O)C(C(=O)NCN2CCCC2)=C(O)[C@]2(O)C(=O)C3=C(O)c4c(O)cccc4[C@](C)(O)[C@H]3C[C@H]12	POLK inh 3.8µM (no result: WRN helicase inh, POLH inh, PI5P4K alpha inh, POLB inh, POLI inh)
Nc1ccc(O)c(C(=O)O)c1	POLK inh 1.06µM (no result: WRN helicase inh, POLH inh, PI5P4K alpha inh, POLB inh, POLI inh)
NS(=O)(=O)c1ccc(-c2ccc(/C=C3\C(=O)Nc4cc(Cl)ccc43)o2)cc1	POLH inh inconclusive, PI5P4K alpha inh inconclusive, POLB inh inconclusive, POLI inh inconclusive
Cc1cc(C)cc(-n2c(SCC(=O)NCc3ccc4c(c3)OCO4)nc3ccccc3c2=O)c1	none
CC(=O)n1cc(N(C(=O)CCl)c2ccc(C)cc2)c2ccccc21	POLH inh 32µM
Cc1ccc(N2CCN(c3c(CN4CCCC4)c(=O)oc4ccccc34)CC2)c(C)c1	none (no result: WRN helicase inh, PI5P4K alpha inh)
COc1cc(NCCCC(C)N)c2ncccc2c1 (stereo unspecified)	WRN helicase inh inconclusive, POLH inh inconclusive, POLB inh 32µM
COc1cccc(SCc2noc(C(=O)NCCC(C)C)c2C(=O)NCCC(C)C)c1	POLI inh inconclusive (no result: POLB inh)
COc1cccc(OCc2cc(/C=N/Nc3ccc(C(=O)O)cc3)ccc2OC)c1	POLH inh 50µM, PI5P4K alpha inh inconclusive
O=C(O)CN1C(=O)/C(=C\c2ccccc2OCc2ccc(Cl)cc2)SC1=S	POLH inh 79µM, PI5P4K alpha inh inconclusive, POLB inh inconclusive
COC(=O)Cc1cc(=O)n(-c2nc3ccccc3[nH]2)[nH]1	POLB inh 79µM (no result: PI5P4K alpha inh)
COc1ccc(/C=C2\SC(=S)N(CC3CCCO3)C2=O)cc1 (stereo unspecified)	none
CCOc1cc(/C=N/Nc2nnc(C)n2N)ccc1O	POLI inh 8.9µM
Cc1ccc(-c2nnn3c2nc(NCCc2ccc(S(N)(=O)=O)cc2)c2ccccc23)cc1	POLB inh 5µM
CC1=NN(c2ccc(Br)cc2)C(=O)/C1=C/c1ccc(-c2ccccc2C(=O)O)o1	POLH inh 79µM, POLI inh inconclusive
CCCN(C(=O)Cc1c(C(=O)O)[nH]c2ccc(Cl)cc12)c1ccc(OCC)cc1	POLB inh 50µM (no result: WRN helicase inh, PI5P4K alpha inh)
Cc1[nH]c2ccccc2c1CC#N	none
Cc1ccc(-c2nnn3c2nc(NCCc2ccc(Cl)cc2)c2ccccc23)cc1	none (no result: WRN helicase inh, PI5P4K alpha inh)
O=C(O)C(Cc1ccccc1)N1C(=O)/C(=C/c2ccccc2)SC1=S (stereo unspecified)	none
Cn1cc(S(=O)(=O)N2CCCC2)cc1C(=O)N1CCN(c2ccccc2)CC1	none
CCOc1ccccc1NS(=O)(=O)c1cn(C)nc1C	POLI inh 89µM
CCOC(=O)c1ccc(S(=O)(=O)Nc2nc3cc(S(=O)(=O)NC4=NCCCCC4)ccc3s2)cc1	WRN helicase inh inconclusive, PI5P4K alpha inh -53.8, POLI inh 14.1µM
CCNC(=O)Nc1ccc(-n2nc(C)c(C(=O)OCC)c2C)nc1	none
CCc1cc2cc3c(cc2nc1SCC(=O)Nc1nccs1)OCO3	POLI inh 71µM (no result: PI5P4K alpha inh)
CCCNC(=O)c1ccc(Cl)cc1Cl	POLB inh 20µM
COc1ccc(C2=C(C)C(N3CCN(c4ccc(OC)cc4)CC3)=NS2(=O)=O)cc1	none (no result: WRN helicase inh, PI5P4K alpha inh)
O=C(CCN1C(=O)/C(=C/c2ccccc2Cl)SC1=S)Nc1ccccc1C(=O)O	POLH inh 79.4µM, POLB inh inconclusive, POLI inh inconclusive
O=C(Nc1cccc(C(F)(F)F)c1)/C(=C/c1ccco1)NC(=O)c1cccs1	none
CC1(C)CC(=O)C2=C(C1)Nc1ccccc1NC2c1ccc([N+](=O)[O-])cc1 (stereo unspecified)	POLI inh inconclusive (no result: POLB inh)
COC(=O)C1=C(C)N(CCCC(=O)O)C(=O)NC1c1ccccc1Cl (stereo unspecified)	PI5P4K alpha inh -82.0 (no result: POLB inh)
COc1ccc(OC)c(S(=O)(=O)Nc2ccc3c(c2)OCCO3)c1	none (no result: POLK inh, POLB inh, POLI inh)
COCCOC(=O)c1c(C)oc2ccc(NS(=O)(=O)c3ccc(C(=O)O)cc3)cc12	POLH inh 11µM, POLB inh 35µM
Cc1cc(C(C)(C)C)ccc1OC(=O)C1=CC=CN2CCS(=O)(=O)N=C12	none (no result: POLB inh)
c1cc(SSc2ccncc2)ccn1	PI5P4K alpha inh -70, POLI inh inconclusive
CN(C(=O)CNC(=O)c1ccc(Br)o1)C1CCCCC1	none
Cc1[nH]n(-c2ccccc2)c(=S)c1C=NCCCN=Cc1c(C)[nH]n(-c2ccccc2)c1=S	POLH inh inconclusive, PI5P4K alpha inh -76
Cc1ccc(CSC2=Nc3ccccc3C3=NC(CC(=O)NCc4cccs4)C(=O)N23)cc1 (stereo unspecified)	none (no result: WRN helicase inh, PI5P4K alpha inh)
CCN(CC)C(=O)C1=C(C)N(CCC2=CCCCC2)C(=O)C(CC(=O)NCc2cccs2)C1 (stereo unspecified)	none (no result: POLK inh, POLB inh, POLI inh)
Cc1nn(CCCC(=O)Nc2ccccc2C(F)(F)F)c(=O)c2c1sc1ccccc12	none (no result: WRN helicase inh, PI5P4K alpha inh)
O=C(NCCn1cc(SCc2ccc(Br)cc2)c2ccccc21)c1cccs1	none (no result: WRN helicase inh, PI5P4K alpha inh)
O=C(COc1ccccc1)Nc1sc2c(c1C(=O)Nc1ccccc1)CCCCC2	POLH inh 79.4µM, POLK inh inconclusive, POLB inh 17.8µM, POLI inh inconclusive (no result: WRN helicase inh, PI5P4K alpha inh)
CC(C(=O)NC1CCCCC1)N1CCN(C)CC1 (stereo unspecified)	POLI inh inconclusive
O=C(O)CC1CCC(=C(Cl)Cl)C1 (stereo unspecified)	POLH inh 50µM, POLB inh inconclusive, POLI inh inconclusive (no result: PI5P4K alpha inh)
CCCn1c(N)c(N(CCOC)C(=O)c2cc3c(s2)CCCCC3)c(=O)[nH]c1=O	none
O=C(O)COc1ccccc1/C=N/Nc1ccc(S(=O)(=O)Nc2ccc(Cl)cc2)cc1[N+](=O)[O-]	WRN helicase inh inconclusive, POLH inh 28µM, POLK inh inconclusive, POLB inh inconclusive, POLI inh inconclusive
